Screens as filed in PubChem BioAssay.
Most compounds without a hit are left out; they make up all but 2.9% or so of the library.
FAS TE block: inhibitors of human fatty acid synthase thioesterase domain; P49327; recombinant FAS-TE, OMFH fluorogenic substrate, fluorescence endpoint; inhibition, % at 15 µM; 360,000 compounds, 0.67% hits;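 active = compounds whose normalised, plate-corrected inhibition of enzyme fluorescence in the single-dose primary screen is 50% or more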;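 note: 0% = DMSO with enzyme and 100% = substrate without enzyme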
GAA850 FXN act: increases GAA850 frataxin promoter reporter activity; HEK293 lucGAA850 FXN promoter luciferase reporter, 24 h; percent of 10 µM SAHA response; activation, % at 6 µM; 360,000 compounds, 0.56% hits;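 active = activation above the average of all compounds screened plus 3 SD, cutoff fixed separately per campaign, cut at about 7.5% in these data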;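 note: 0% = DMSO wells and 100% = 10 µM SAHA wells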
proKLK7 act: activators of human kallikrein-7 zymogen | purified proKLK7, EDANS-DABCYL substrate fluorescence; 100% is mature enzyme control, 0% vehicle | 370,000 compounds, 0.9% hits | activation, % at 7 µM;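 active = activation above the mean of all tested compounds plus 3 SD, computed per campaign excluding outliers beyond control limits, cut at about 13% in these data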
SMARCA2 activ: activators of SMARCA2 function; MG213 cells, MMTV-luciferase reporter, dexamethasone, overnight; AID 652017; activation, % at 9.1 µM; 370,000 compounds, 1% hits; in the data active = activation above about 7.8%;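 note: 0% = vehicle wells and 100% = reference activator wells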
FAS-TE inh conf: confirmation of human fatty acid synthase thioesterase inhibitors. shares compounds with FAS TE block. recombinant FAS-TE, OMFH fluorogenic substrate, fluorescence. inhibition, % at 15 µM. 2,300 compounds, 45% hits. AID 624325;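 active = compounds inhibiting the enzyme by at least 50% at 15 µM in any one of the replicates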;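 note: 0% = enzyme with DMSO only and 100% = wells lacking enzyme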
Starred values were filed as active, the others as inactive.

`COc1ccccc1-c1cc(C(=O)N/N=C/C=C/c2ccccc2[N+](=O)[O-])c2ccccc2n1` gave FAS TE block 63*, GAA850 FXN act -2, proKLK7 act -1, SMARCA2 activ -2 and FAS-TE inh conf 21.
Cc1c(C)c2ccc(OCC(=O)NC(Cc3c[nH]c4ccc(O)cc34)C(=O)O)c(C)c2oc1=O (stereo unspecified) was read as FAS TE block 0, GAA850 FXN act 2, proKLK7 act -2 and SMARCA2 activ 0.
Screening CN=C1c2cc3cc(OC)ccc3n2CCN1C returned FAS TE block -4, GAA850 FXN act -2, proKLK7 act 1 and SMARCA2 activ -3.
For O=C(Cc1ccccc1)NCC(=O)N1CCCC1 the results were FAS TE block -4, GAA850 FXN act 0, proKLK7 act 0 and SMARCA2 activ 0.
Oc1ccccc1/C=N/Nc1nc2ccccc2o1 was read as FAS TE block 10, GAA850 FXN act -8, proKLK7 act -8 and SMARCA2 activ -5.
`NC(Cc1ccc(Cl)cc1)c1csc(NC(=O)NCC2CCCCC2)n1` (stereo unspecified) gave FAS TE block 0, GAA850 FXN act 0, proKLK7 act 1 and SMARCA2 activ -7.
For CC1(C)CCC(=O)N(c2ccccc2)C1=O the results were FAS TE block -10, GAA850 FXN act -1, proKLK7 act 0 and SMARCA2 activ -3.
Screening COc1ccc(S(=O)(=O)c2cnc3ccc(OC)cc3c2N2CCC3(CC2)OCCO3)cc1 returned FAS TE block 72*, GAA850 FXN act 0, proKLK7 act 0, SMARCA2 activ 2 and FAS-TE inh conf 60*.
For Cn1nc(C(=O)Nc2ccc(Cl)c(S(=O)(=O)N3CCOCC3)c2)c2ccccc2c1=O the results were FAS TE block 16, GAA850 FXN act -1, proKLK7 act 0 and SMARCA2 activ -3.
For O=C(Nc1ncc(S(=O)(=O)c2ccc([N+](=O)[O-])cc2)s1)c1cccc2ccccc12 the results were FAS TE block 56*, GAA850 FXN act -2, proKLK7 act 0, SMARCA2 activ -5 and FAS-TE inh conf 7.
CC(C)N(C(=O)Cn1cc(S(=O)(=O)CC(=O)NCCc2ccccc2)c2ccccc21)C(C)C was read as FAS TE block -1, GAA850 FXN act -3, proKLK7 act 0 and SMARCA2 activ -3.
Screening CCc1cccc(NC(=O)COC(=O)c2cc([N+](=O)[O-])ccc2N2CCOCC2)c1 returned FAS TE block 87*, GAA850 FXN act -2, proKLK7 act 1, SMARCA2 activ -3 and FAS-TE inh conf 89*.
`CCOC(=O)[C@H]1[C@H]2COc3ccc(Cl)cc3[C@@H]2N2C(=O)c3ccc(Cl)cc3NC(=O)[C@@]12C` gave FAS TE block 59*, GAA850 FXN act 2, proKLK7 act 1, SMARCA2 activ 1 and FAS-TE inh conf 43.
Screening O=C(c1ccc(Cl)cc1)[C@@H]1[C@@H]2C(=O)N(c3ccccc3)C(=O)[C@@H]2C2c3ccccc3C=NN21 (stereo partly specified) returned FAS TE block 52*, GAA850 FXN act -3, proKLK7 act 0, SMARCA2 activ 0 and FAS-TE inh conf 35.
Screening Cc1cccc(NC(=O)c2ccccc2NC(=O)C2CCCCC2)c1C returned FAS TE block 17, GAA850 FXN act 1, proKLK7 act 0 and SMARCA2 activ -2.
COC(=O)[C@]1(Cc2ccccc2)N[C@H](CN(C)C(=O)Nc2ccc(C(F)(F)F)cc2)[C@@H]2C(=O)N(Cc3ccccc3)C(=O)[C@@H]21 was read as FAS TE block 63*, GAA850 FXN act -2, proKLK7 act 0, SMARCA2 activ -6 and FAS-TE inh conf 35.
Screening O=C(NCCOc1ccccc1)c1cc([N+](=O)[O-])ccc1N1CCOCC1 returned FAS TE block 57*, GAA850 FXN act -6, proKLK7 act -1, SMARCA2 activ 0 and FAS-TE inh conf 30.
`C[C@@]12C(=O)Nc3ccccc3C(=O)N1[C@H]1c3cc(Br)ccc3OC[C@@H]1[C@@H]2c1ccccc1` gave FAS TE block 92*, GAA850 FXN act -11, proKLK7 act -1, SMARCA2 activ -1 and FAS-TE inh conf 47*.
For COc1cc2cc(CN(Cc3cccs3)C(=S)Nc3ccc(C)cc3)c(=O)[nH]c2cc1OC the results were FAS TE block 76*, GAA850 FXN act -2, proKLK7 act -1, SMARCA2 activ -3 and FAS-TE inh conf 24.
`Cn1c2ccccc2c2nnc(SCc3ccc4nonc4c3)nc21` gave FAS TE block 58*, GAA850 FXN act 3, proKLK7 act 0, SMARCA2 activ -2 and FAS-TE inh conf 23.
For CCc1ccc(NC(=S)N(CCN2CCCCC2)Cc2ccco2)cc1 the results were FAS TE block 3, GAA850 FXN act -1, proKLK7 act 0 and SMARCA2 activ -2.
Screening CC(C)OC(=O)n1c(=S)oc2ccccc21 returned FAS TE block -9, GAA850 FXN act 3, proKLK7 act 0 and SMARCA2 activ 4.
Screening O=C(Nc1ccc(N2CCN(C(=O)c3ccccc3)CC2)cc1)c1ccc([N+](=O)[O-])o1 returned FAS TE block 10, GAA850 FXN act 6, proKLK7 act 0 and SMARCA2 activ -5.
CC(C(=O)Nc1ccccc1)C(=O)Nc1ccccc1 was read as FAS TE block -5, GAA850 FXN act 0, proKLK7 act 0 and SMARCA2 activ 4.
Screening Cc1ccc(SCc2cc(=O)[nH]c(/N=C(\N)Nc3cccc4ccccc34)n2)cc1 returned FAS TE block 58*, GAA850 FXN act 2, proKLK7 act -1, SMARCA2 activ -4 and FAS-TE inh conf 4.
Screening O=C1CCCCC1S(=O)(=O)c1ccccc1 (stereo unspecified) returned FAS TE block -6, GAA850 FXN act 0, proKLK7 act 0 and SMARCA2 activ 1.
Cc1cc2c(c(=O)n1Cc1cccnc1)C(Cc1ccccc1)C(C#N)=C(N)O2 (stereo unspecified) was read as FAS TE block 53*, GAA850 FXN act -6, proKLK7 act -6, SMARCA2 activ 0 and FAS-TE inh conf 32.
For Cc1ccc(S(=O)(=O)N(C)C)cc1NC(=S)NC(C)CCCC(C)C (stereo unspecified) the results were FAS TE block 58*, GAA850 FXN act 4, proKLK7 act 0, SMARCA2 activ -3 and FAS-TE inh conf 53*.
For CCCCC(=O)Nc1c(-c2ccc(OC)c(OC)c2)c(=O)c2ccccc2n1C the results were FAS TE block -3, GAA850 FXN act 0, proKLK7 act 0 and SMARCA2 activ 1.
